Screening results deposited in PubChem BioAssay by Broad Institute.
The list is not random: actives were taken first. Their share in the collection is about 6.7%.
C diff growth = blocks growth of Clostridium difficile. hit rate 0.25% among 86,000. Clostridium difficile clinical isolate growth, OD600, 24 h; hits give low values. AID 1259249. growth activity, negative = inhibition, % at 16 µg/mL (by protocol);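 active = mean growth activity at or below -80% and every replicate also at or below -80%; inconclusive = mean at or below -80% but some replicate above -80%; inactive = mean growth activity above -80%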;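 note: 0% = DMSO wells and -100% = levofloxacin 16 µg/mL wells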
Pf Dd2 inh = P. falciparum Dd2 growth inhibition. AID 1159554. activity change, % at 10 µM. hit rate 2.3% among 94,000. SYBR Green, 72 h; hits give low values; in the data active = activity change below about -80%; inconclusive = no clear call, values can overlap the other calls
T cruzi growth-1 = blocks T. cruzi growth in NIH3T3 culture; hit rate 5.9% among 77,000; T. cruzi beta-gal in NIH3T3, GalScreen luminescence, 90 h; inhibition, % at 8.34 µM;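 active = mean inhibition above about 93%, with at least 55% of replicates each passing it, limit read from the data, passing the limit was not always enough; inconclusive = only one of those two conditions holds; inactive = neither condition holds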
T cruzi growth-2 = inhibitors of T. cruzi proliferation | shares compounds with T cruzi growth-1 | T. cruzi beta-gal in NIH3T3, GalScreen luminescence, 90 h | inhibition, % at 8.35 µM | hit rate 72% among 5,600;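 active = mean replicate inhibition above about 95% and at least 55% of replicates individually reaching it, limit read from the data; inconclusive = only one of the two criteria is met; inactive = neither criterion is met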
T cruzi growth-3 = inhibitors of T. cruzi proliferation; shares compounds with T cruzi growth-1; T. cruzi beta-gal in NIH3T3, GalScreen luminescence, 90 h; inhibition, % at 2.09 µM; hit rate 21% among 5,600; AID 651740;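 active = mean inhibition above about 95%, with at least 55% of replicates also reaching it, limit read from the data; inconclusive = meets just one of the two conditions; inactive = meets neither condition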;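 note: plate controls were neutral control median for no effect and positive control median for full effect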
3T3 cytotox = NIH/3T3 (mouse) viability loss. shares compounds with T cruzi growth-1. NIH/3T3 viability, CellTiter-Glo ATP luminescence, 90 h. AID 651742. hit rate 14% among 5,600. cytotoxicity (signal decrease), % at 8.35 µM;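 active = mean signal decrease across replicates above about 35% based on untreated-well scatter, with enough replicates individually passing, limit read from the data; inconclusive = no rule stated though some were filed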;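 note: 0% = median of neutral control wells and 100% = median of positive control wells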
NIH3T3 tox 2 = NIH/3T3 (mouse) viability loss; shares compounds with T cruzi growth-1; NIH/3T3 viability, CellTiter-Glo ATP luminescence, 90 h; inhibition, % at 24.9 µM; hit rate 56% among 5,600; AID 651744;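 active = mean loss of cell viability signal at or above a set limit, and enough replicates individually reaching it; inconclusive = meets only the mean limit or only the replicate share; inactive = meets neither condition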;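 note: 0% = median of neutral control wells and 100% = median of positive control wells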
An asterisk follows results filed as active; ? = inconclusive; . = not tested or not shown.

SMILES	C diff growth	Pf Dd2 inh	T cruzi growth-1	T cruzi growth-2	T cruzi growth-3	3T3 cytotox	NIH3T3 tox 2
C[C@H](CO)N1C[C@H](C)[C@@H](CN(C)C(=O)NC2CCCCC2)Oc2cc(C#Cc3ccc(F)cc3)ccc2S1(=O)=O	9.2	-34.3	86.7	.	.	.	.
C[C@@H]1CN([C@H](C)CO)C(=O)c2cccc(NC(=O)C3CCOCC3)c2O[C@@H]1CN(C)Cc1ccc(Oc2ccccc2)cc1	0.3	-19.9	10.2	.	.	.	.
O=C(C[C@H]1C[C@@H]2c3cc(NC(=O)c4ccc5c(c4)OCO5)ccc3O[C@@H]2[C@@H](CO)O1)NCc1ccc(Cl)cc1	4.2	-41.4	100.7*	100.8*	56.1	20.7	25.0
Cc1ccccc1S(=O)(=O)Nc1ccc2c(c1)C(=O)N(C)[C@@H]1CC[C@H](CC(=O)O)O[C@@H]1CO2	.	25.6	9.5	.	.	.	.
CC(C)NC(=O)Nc1ccc2c(c1)C(=O)N([C@@H](C)CO)C[C@@H](C)[C@@H](CN(C)C)OCCCC[C@@H](C)O2	-3.2	21.9	22.5	.	.	.	.
C[C@H]1CCCCO[C@H](CN(C)S(=O)(=O)c2ccc(Cl)cc2)[C@@H](C)CN([C@@H](C)CO)C(=O)c2cc(NC(=O)NC3CCCCC3)ccc2O1	2.0	.	87.3	.	.	.	.
COc1ccccc1C#Cc1ccc([C@H]2[C@H]3CN(C(=O)C4CCC4)CCCCN3[C@H]2CO)cc1	19.1	6.4	75.8	.	.	.	.
C[C@@H]1CCCCO[C@@H](CN(C)C(=O)c2ccncc2)[C@@H](C)CN([C@H](C)CO)C(=O)c2cc(NS(=O)(=O)c3ccc(F)cc3)ccc2O1	.	38.1	6.4	.	.	.	.
CCCC#Cc1ccc([C@H]2[C@@H](C#N)N(C(=O)C3CC3)[C@H]2CO)cc1	14.7	-37.8	?	?	?	5.7	41.2*
CCCNC(=O)C[C@H]1C[C@H]2c3cc(NC(=O)Nc4ccc(OC)cc4)ccc3O[C@H]2[C@@H](CO)O1	0.2	6.2	57.3	.	.	.	.
Cc1ccc(F)cc1S(=O)(=O)N[C@H]1CCN(Cc2ccc(OC(C)C)cc2)C1	-19.4	.	.	.	.	.	.
C[C@H](O)C#Cc1ccc([C@H]2[C@@H](CO)N3CCCCN(C(=O)c4ccncc4)C[C@H]23)cc1	-3.8	18.9	24.0	.	.	.	.
C[C@@H]1CN([C@H](C)CO)C(=O)c2cc(N(C)C)ccc2O[C@H]1CN(C)Cc1ccc(C(=O)Nc2ccccc2N)cc1	5.1	-34.2	94.6	.	.	.	.
COc1ccc(CN(C)C[C@H]2Oc3ccc(NC(=O)Nc4cccc5ccccc45)cc3C(=O)N([C@H](C)CO)C[C@@H]2C)cc1	-4.3	5.9	-2.2	.	.	.	.
COc1cccc(NC(=O)N(C)C[C@H]2Oc3ncc(C#Cc4ccccc4)cc3C(=O)N([C@H](C)CO)C[C@@H]2C)c1	-5.5	-45.4	110.4*	108.4*	88.0	?	27.6*
COc1ccc(NC(=O)N[C@@H]2CC[C@@H](CCNC(=O)c3cc(Cl)cc(Cl)c3)O[C@H]2CO)cc1	.	-8.1	-13.6	.	.	.	.
C[C@@H]1CN([C@H](C)CO)C(=O)c2cc(NC(=O)Cc3ccccc3)ccc2O[C@@H](C)CCCCO[C@@H]1CN(C)CC1CCCCC1	7.4	-51.1	84.8	.	.	.	.
COc1ccc(S(=O)(=O)Nc2ccc3c(c2)C(=O)N([C@@H](C)CO)C[C@H](C)[C@@H](CN(C)S(=O)(=O)c2ccc(Cl)cc2)OCCCC[C@@H](C)O3)cc1	5.0	-74.8	98.9*	101.3*	113.9*	-1.5	35.2*
COc1ccc(S(=O)(=O)N(C)C[C@H]2OCc3ccccc3-c3c(n(C)c4ccccc34)C(=O)N([C@H](C)CO)C[C@@H]2C)cc1	.	22.3	-13.0	.	.	.	.
C[C@H](CO)N1C[C@H](C)[C@H](CN(C)S(=O)(=O)c2ccc(F)cc2)Oc2ccc(NC(=O)Cn3cnnn3)cc2CC1=O	-8.4	2.7	-12.6	.	.	.	.
C[C@@H]1CN([C@H](C)CO)C(=O)c2cccc(NC(=O)Nc3ccc4c(c3)OCO4)c2O[C@@H]1CN(C)Cc1ccc(C(=O)O)cc1	-4.2	0.5	-6.7	.	.	.	.
C[C@@H]1CN([C@H](C)CO)C(=O)c2cc(NC(=O)Nc3ccc(C(F)(F)F)cc3)ccc2O[C@@H](C)CCCCO[C@@H]1CN(C)C(=O)C1CCCCC1	11.0	-84.4*	120.9*	91.8	115.6*	-12.4	23.5
CO[C@@H]1CN(C)C(=O)c2cc(NC(=O)Nc3ccccc3Cl)ccc2OC[C@@H](C)N(S(C)(=O)=O)C[C@H]1C	-17.7	-9.4	32.6	.	.	.	.
CCCNC(=O)N1CC2(C1)[C@H](c1ccccc1)[C@@H](CO)N2CC1CC1	0.3	31.8	.	.	.	.	.
C[C@H](CO)N1C[C@H](C)[C@H](CN(C)Cc2ccncc2)OCCCC[C@H](C)Oc2ccc(NC(=O)Cc3ccccc3)cc2C1=O	-5.9	-1.5	103.2*	96.0*	82.3	7.5	7.5
SMILES	C diff growth	Pf Dd2 inh	T cruzi growth-1	T cruzi growth-2	T cruzi growth-3	3T3 cytotox	NIH3T3 tox 2
COc1ccc(C#Cc2ccc([C@H]3[C@H](CO)N4CCCCN(C(=O)c5ccncc5)C[C@@H]34)cc2)cc1	39.2	-27.8	116.4*	113.6*	69.9	27.6	96.5*
CC(C)CC#Cc1ccc2c(c1)O[C@@H](CN(C)C(=O)c1cccc(F)c1)[C@@H](C)CN([C@@H](C)CO)S2(=O)=O	8.9	-65.0	101.7*	105.3*	104.6*	14.0	104.1*
Cc1ccc(S(=O)(=O)N[C@@H]2CC[C@H](CCNC(=O)CN3CCOCC3)O[C@H]2CO)cc1	1.3	9.2	-66.9	.	.	.	.
C[C@@H]1CCCCO[C@H](CN(C)C(=O)Nc2cccc3ccccc23)[C@H](C)CN([C@@H](C)CO)C(=O)c2cc(NC(=O)Nc3ccc(C(F)(F)F)cc3)ccc2O1	5.7	-63.2	108.6*	111.2*	112.8*	6.5	12.3
COc1ccc2c3c(n(C)c2c1)[C@H](CO)N(C(=O)C1CCCC1)CC31CCN(Cc2cccc(F)c2)CC1	7.0	-37.5	.	.	.	.	.
C[C@H](CO)N1C[C@H](C)[C@H](CN(C)CC2CCCCC2)Oc2ccc(NC(=O)Nc3ccc(C(F)(F)F)cc3)cc2C1=O	22.6	-68.9	81.4	.	.	.	.
CC(C)CC#Cc1ccc([C@H]2[C@H](CO)N3CCCCN(S(=O)(=O)Cc4ccccc4)C[C@@H]23)cc1	-10.6	?	100.2*	103.7*	91.6	23.7	106.6*
O=C(C1CC1)N1CC[C@@H]2[C@H](CO)Nc3ccc(-c4cccc(F)c4)cc3[C@@H]21	-15.5	-8.6	115.8*	104.0*	70.5	15.8	10.3
N#C[C@@H]1N[C@@H](CO)[C@H]1c1ccc(C#Cc2ccc(F)cc2)cc1	-1.7	3.2	?	92.5	32.3	-31.2	10.8
CC(C)NC(=O)N(C)C[C@H]1OCCCC[C@@H](C)Oc2ccc(NC(=O)c3ccccc3)cc2C(=O)N([C@@H](C)CO)C[C@H]1C	1.8	-45.5	40.6	.	.	.	.
